# Measured values as given in PubChem BioAssay (NCI).
# About 83,000 compounds went through this panel and 20% of them were active in at least one assay; those are over-represented in the sample as a whole.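 Values shown are percent growth following 48 h exposure of cells in 96-well plates to a single concentration of compound; below 10 was considered active.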 Values without a mark were called inactive. Activity calls are given as the source filed them.
# How the values were obtained:
# Experiment in all cases: NCI-60 one-dose screen, 48 h (100 = growth as untreated, 0 = no growth, -100 = all killed)
# Conditions in all cases: 10 µM unless noted
# T-47D breast = tested on: T-47D breast
# BT-549 breast = tested on: BT-549 breast
# MDA-MB-435 melanoma = tested on: MDA-MB-435 melanoma
# SW-620 colon = tested on: SW-620 colon
# MCF7 breast = tested on: MCF7 breast
# HCT-116 colon = tested on: HCT-116 colon
# HCC-2998 colon = tested on: HCC-2998 colon
# KM12 colon = tested on: KM12 colon
Structure (SMILES),growth (T-47D breast),growth (BT-549 breast),growth (MDA-MB-435 melanoma),growth (SW-620 colon),growth (MCF7 breast),growth (HCT-116 colon),growth (HCC-2998 colon),growth (KM12 colon)
COc1cc(C(=O)Oc2ccccc2OC(=O)c2cc(OC)c(OC)c(OC)c2)cc(OC)c1OC,102%,94%,103%,109%,97.2%,104%,101%,90.8%
C=CCSSC1N=CNc2nc[nH]c21 (stereo not given),22.8%,47%,25.5%,35.8%,4.28% (active),14.5%,44.2%,52.5%
COc1cc(-c2nn(-c3ccc(C(=O)O)cc3)cc2C(=O)O)ccc1O,93.2%,70.3%,-5.36% (active),32.1%,35.3%,86.6%,91.3%,42.5%
CN(CCCCCl)P(=O)(OCc1ccc([N+](=O)[O-])o1)C(F)(F)c1ccc(CC(=O)NC[C@@H](O)/C=C\[C@@H](O)[C@H](CO)Cc2ccccc2)cc1 (stereo not given in full),75.5%,90.7%,65.4%,87.7%,59.9%,93.3%,105%,85.5%
O=C(Oc1cccnc1)c1ccsc1Nc1ccnc(C(F)(F)F)c1,72.7%,45%,82.6%,21%,58.2%,9.98% (active),114%,41%
COc1cc(/C=C/C(=O)c2ccc(O)c(CN3CCN(c4cc5c(cc4F)c(=O)c(C(=O)O)cn5C4CC4)CC3)c2)cc(OC)c1OC,50.4%,31.8%,28.6%,34.8%,18.6%,7.72% (active),67.2%,72%
COc1ccc(Nc2nc(SC)nc(-c3cccc([N+](=O)[O-])c3)c2C#N)cc1,70.1%,86.9%,66.5%,57.9%,66.7%,15.8%,94.3%,97.7%
NNCCc1ccc(NC(=O)CCCc2ccc(/C=C/C(=O)NO)cc2)cc1,-5.44% (active),44.9%,66%,43.3%,30.8%,35.3%,95.5%,57.1%
COc1ccc(/C=C\c2cc(OC)c(OC)c(OC)c2)cc1OCC(=O)Nc1ccc2nc(C)sc2c1,6.4% (active),38%,-3.48% (active),38%,20.6%,23.4%,86.1%,19%
COc1cccc(-c2nc3sccn3c2-c2ccnc(NCCCNS(=O)(=O)c3c(Cl)cccc3Cl)c2)c1,5.35% (active),43.2%,64.5%,76.8%,65.8%,52.6%,84.8%,68.2%
CCN(CC)c1ccc2c(c1)Oc1nc(N)c(C#N)c(N)c1C2Sc1ccc(SC)cc1 (stereo not given),-4.08% (active),-80.4% (active),-25.7% (active),-70.7% (active),-0.904% (active),-27.5% (active),-72.2% (active),-74.5% (active)
COc1ccc(-c2cc(Nc3ccnc(N4CCOCC4)n3)on2)cc1,55.1%,57.1%,-30.2% (active),31.1%,24.4%,12.7%,40.4%,20.3%
COc1ccc(-c2nc3ccc(-c4nc5ccc(N6CCN(c7ccccc7)CC6)cc5[nH]4)cc3[nH]2)cc1OC,-36.4% (active),52.9%,-3.15% (active),-32.7% (active),-85.3% (active),-100% (active),-53.6% (active),4.37% (active)
COc1ccc(S(=O)(=O)N2CC3(COC3)C2)cc1NC(=O)c1[nH]c(C)c2c1CCCCC2=O,37%,73.3%,45.5%,72.9%,21.9%,51.7%,58.7%,54.6%
COc1ccc(/C=C(\C#N)C(=O)Nc2cccc(Nc3nc(SC)nc(-c4cccc([N+](=O)[O-])c4)c3C#N)c2)cc1OC,87%,95.9%,103%,102%,70.8%,92.6%,114%,99.1%
C=CC(=O)Nc1cccc(-c2nc(SC)nc(NCc3ccccc3)c2C#N)c1,28.5%,44.3%,62%,89%,47.2%,55.1%,84.7%,89.2%
N#CN1CCC[C@H]1C(=O)N1CCc2c(-c3[nH]nc4ncccc34)cccc21,13%,-37.6% (active),-61.6% (active),15.1%,5.76% (active),-19.6% (active),-6.99% (active),-14% (active)
O=[N+]([O-])c1ccccc1/C=N\NC(=S)N/N=C/c1ccccc1[N+](=O)[O-],61%,47.4%,-1.94% (active),23.9%,58.9%,18.9%,73.5%,17%
Cc1nc(/N=C(\N)NC(=O)Nc2cccc([N+](=O)[O-])c2)sc1C,80.8%,65.8%,8.17% (active),40.1%,31.1%,71.1%,84.1%,72.1%
C=C(C)[C@@H]1CC[C@]2(C(=O)OC)CC[C@]3(C)[C@H](CC[C@@H]4[C@@]5(C)C/C(=C/c6ccc(OC)cc6)C(=O)C(C)(C)[C@@H]5CC[C@]43C)[C@@H]12,101%,96.6%,72.1%,62.5%,49.1%,41.8%,92.4%,94.3%
COc1cc(Nc2cc(C)nc(N3CCN(c4ccnc5cc(Cl)ccc45)CC3)n2)cc(OC)c1,8.17% (active),41.8%,-2.88% (active),15.9%,5.32% (active),2.14% (active),7.77% (active),3.72% (active)
CC(=O)c1cc2c(N)c(C(=O)Nc3cccc(F)c3C)sc2nc1C,80.6%,80.9%,4.9% (active),85.9%,78.9%,92.3%,85%,87.1%
COc1cc(-c2nc3ccccc3[nH]2)ccc1OCc1nnc(-c2ccc(CC(C)C)cc2)o1,57.2%,88.5%,98%,103%,79.6%,82%,119%,102%
CN1CCN(c2nc(NCCCNc3ccnc4cc(Cl)ccc34)c3ccccc3n2)CC1,40.7%,74.5%,-22.4% (active),15.7%,29.9%,37.3%,37.2%,41.9%
CSc1nc(NCCN2CCOCC2)c(C#N)c(-c2cccc([N+](=O)[O-])c2)n1,96.8%,94.2%,104%,99.8%,89.4%,98.8%,112%,98.7%
O=C(N/N=C/c1c[nH]c2ccccc12)c1cc(-c2ccccc2)on1,77.2%,90.3%,94.8%,102%,79.1%,90.6%,92.9%,92.3%
CCCCn1c(-c2ccc(C(=O)O/N=C(\N)c3ccc4ccccc4c3)cc2)nc(-c2ccccc2)c1-c1ccccc1,46.2%,87.9%,85.1%,80.1%,61.2%,60.8%,95.8%,76.7%
COC[C@H](C)n1c(C2CCOCC2)nc2cnc3cc(-c4c(C)noc4C)c(OC)cc3c21,37.9%,69.2%,44.5%,64.3%,22.5%,46.8%,56.6%,54%
CSc1ccc(-c2n[nH]nc2-c2cc3ccccc3s2)cc1,44.9%,46.8%,-19% (active),23.7%,27.7%,30.5%,82.3%,32.2%
Cn1c(O)c(N=NC(=O)c2cc(-c3ccccc3)on2)c2ccccc21,101%,103%,95.3%,105%,77.5%,98.9%,102%,101%
